Here are results for 24 compounds from PubChem BioAssay.

Test [1] deals with Tumor necrosis factor receptor superfamily member 10B (Homo sapiens) (UniProt O14763). The experiment in a line: caspase-8 TRAIL sensitization, hit retest, confirmation, cell-based, NB7+caspase-8, with/without TRAIL, luminescence panel (AID 651596). As to conditions: NB7 neuroblastoma + caspase-8, TRAIL sensitization, luminescence viability, with TRAIL, mean of runs, at 10 µM, stronger effect = higher value; in the data active = activity above about 50%; inactive = the rest.
Chain of Tumor necrosis factor receptor superfamily member 10B (Homo sapiens) (O14763 whole entry, looked up): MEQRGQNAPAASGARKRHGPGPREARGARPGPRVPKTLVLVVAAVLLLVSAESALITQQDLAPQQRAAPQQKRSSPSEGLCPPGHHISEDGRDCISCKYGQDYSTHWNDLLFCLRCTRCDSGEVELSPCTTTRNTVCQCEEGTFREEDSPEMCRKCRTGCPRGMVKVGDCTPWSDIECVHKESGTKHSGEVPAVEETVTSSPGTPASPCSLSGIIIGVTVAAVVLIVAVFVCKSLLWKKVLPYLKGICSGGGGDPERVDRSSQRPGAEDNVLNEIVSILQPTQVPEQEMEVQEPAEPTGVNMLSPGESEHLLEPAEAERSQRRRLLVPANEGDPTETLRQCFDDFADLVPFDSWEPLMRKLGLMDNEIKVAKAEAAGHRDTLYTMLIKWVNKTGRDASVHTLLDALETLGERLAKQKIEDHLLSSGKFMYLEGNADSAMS

Assay in test [2]: as above
The settings on record: NB7 neuroblastoma + caspase-8, without TRAIL, luminescence viability, without TRAIL, mean of runs, at 10 µM.

The structures appear in SMILES notation.

As for `Cc1ccn(-c2ccc(NC(=O)c3cccs3)cc2)n1`, the activity turned out to be 59.7% in test [1] and 65.7% in test [2].

On to `COc1ccc(C(=O)Nc2nc3ccccc3[nH]2)cc1`, for which the activity in test [1] was 96.3%; in test [2], 95.1%.

With `C=C(C)CSc1nnc2n(C)c(=O)c3c4c(sc3n12)CCC4`, the activity in test [1] turned out to be 61.6%; in test [2], 63.9%.

Consider `Cc1cc(NC(=O)/C=C/c2ccccc2Cl)n(-c2nc3ccccc3[nH]2)n1`, for which the activity in test [1] was 78.8%; in test [2], 82.4%.

For the compound `O=C(Nc1ccccc1)c1cc(C2CCCN(C(=O)C3CC3)C2)on1` (stereo not drawn), the activity in test [1] was 48.6%; in test [2], 32.4%.

As to `Cc1cc(C)c(C)c(S(=O)(=O)N2CCN(CC(=O)c3c(N)n(Cc4ccccc4)c(=O)n(C)c3=O)CC2)c1C`, the activity in test [1] was determined as 76.3%; in test [2], 79.4%.

As for `Cc1ccc(C(=O)Nc2ccc3c(c2)OCCO3)c(Cl)c1`, the activity in test [1] amounted to 92.3%; in test [2] it was 90.8%.

With `CCCCCCc1cc2cc(C(=O)Nc3ccccc3)c(=O)oc2cc1O`, the activity in test [1] was found to be 72.8%; in test [2], 65.2%.

Regarding `C/C(=N\NC(=O)c1ccccc1NC(=O)c1ccc(Cl)cc1)c1ccncc1`, the activity came out at 99.1% in test [1] and 99% in test [2].

For `Cc1ccc2c(c1)sc(=NC(=O)c1cccs1)n2C`, the activity in test [1] stood at 91.1%; in test [2], 90.7%.

Consider `Cc1cc(C)c(C#N)c(SCc2nc3ccccc3c(=O)[nH]2)n1`, for which the activity was 82.8% in test [1] and 82.5% in test [2].

Consider `Cc1ccn2cc(-c3cccc(NC(=O)CCC(=O)O)c3)nc2c1`, for which the values for the activity in test [1] and in test [2] were 70.5% and 60.1%, respectively.

For `CCC1CCCCN1Cc1nc(Cc2ccccc2Cl)no1` (stereo not drawn), the activity in test [1] is -9.55%; in test [2] it was -33.1%.

As to `COc1ccc(OC)c(Nc2nc(N)nc(CCl)n2)c1`, the activity in test [1] stood at 99%; in test [2], 97.5%.

For the compound `O=c1cc(-c2ccccc2)oc2ccc3ccccc3c12`, the figures for the activity in test [1] and in test [2] were 92.2% and 90.1%, respectively.

Take `O=C(C[C@H]1C/C=C\C[C@H](NC(=O)OCC2c3ccccc3-c3ccccc32)C(=O)OC[C@H](Cc2ccccc2)NC1=O)N[C@H](CO)Cc1ccccc1`: the results for the activity in test [1] and in test [2] were 11.8% and -2.65%, respectively.

Turning to `CCN(CC)S(=O)(=O)c1cccc(NC(=O)Nc2cccc(C(F)(F)F)c2)c1`, the activity is 78.2% in test [1] and 53% in test [2].

With `NC(=O)c1ccccc1N/C=C/C(=O)c1ccc(F)cc1`, the activity turned out to be 78.8% in test [1] and 73% in test [2].

On to `C(=Cc1nc2ccccc2o1)c1ccc2c(c1)OCO2`, for which the activity is 86.1% in test [1] and 84% in test [2].

`O=C(Cn1ncc(Cl)c(Cl)c1=O)NC(=O)NC1CCCCC1`: the activity in test [1] and in test [2] was 99.3% each time.

Take `Cc1ccc(NC2=Nc3ccccc3CS2)cc1`: the activity in test [1] turned out to be 57.4%; in test [2] it was 38%.

Turning to `Cc1ccc(C(=O)Nc2nc3c(s2)CCCC3)o1`, the activity was 70.4% in test [1] and 69.2% in test [2].

Regarding `Cc1ccc(/C(N)=N/OC(=O)c2ccc(C)cc2Cl)cc1`, the activity in test [1] was 97.3%; in test [2], 96.4%.

As to `CCOC(=O)c1sc(N(Cc2ccccc2)C(=O)CCl)nc1C`, the activity in test [1] was 99.1%; in test [2], 76.5%.
